Laboratory results published in PubChem BioAssay (NCI).
Values joined by “and” are separate entries in the source; they are usually repeats but may differ in a detail not shown here. Equal entries are not always repeated. About 79,000 compounds went through this panel and 15% of them were active in at least one assay; those are over-represented in the sample as a whole. The source holds several records for some structures; these can differ, active in one and inactive in another. Active and inactive are the calls of the source. Cut-off read from the data, not from the text of the source: active = growth inhibition above about 70%; inactive = the rest.

Legend:
[1] = NCI Yeast Anticancer Drug Screen. Data for the rad50 strain (AID 155);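 note: 0% = growth of vehicle-only cultures of the same strain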; settings: S. cerevisiae rad50 strain growth inhibition, stronger effect = higher value
Method in brief: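 Genetically altered yeast (DNA repair pathway); compound treatment; growth inhibition vs vehicle ctrl.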

[2] = NCI Yeast Anticancer Drug Screen. Data for the mec2-1 strain (AID 157); settings: S. cerevisiae mec2-1 strain, stronger effect = higher value
Method in brief: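 Compounds were applied to mec2-1 yeast cells. Their growth was then compared with that of vehicle-treated cultures to give growth inhibition.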

[3] = NCI Yeast Anticancer Drug Screen. Data for the sgs1 mgt1 strain (AID 161);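 note: 0% = growth of cultures given vehicle only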; settings: S. cerevisiae sgs1 mgt1 strain, stronger effect = higher value
Method in brief: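 This yeast growth screen uses a strain with defined DNA-repair lesions; compound-treated growth is compared with vehicle-treated growth.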

[4] = NCI Yeast Anticancer Drug Screen. Data for the cln2 rad14 strain (AID 165);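 note: 0% = growth equal to vehicle treated cultures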; settings: S. cerevisiae cln2 rad14 strain, stronger effect = higher value
Method in brief: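 Strain: cln2 rad14 yeast, altered in cell cycle control and DNA damage repair. Read-out: growth inhibition vs vehicle.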

[5] = NCI Yeast Anticancer Drug Screen. Data for the bub3 strain (AID 167); settings: S. cerevisiae bub3 mutant strain, stronger effect = higher value
Method in brief: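 Yeast carrying a defined mutation is treated with each compound, and growth is compared with that of vehicle-exposed cells to give inhibition.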

[6] = NCI Yeast Anticancer Drug Screen. Data for the mlh1 rad18 strain (AID 175); settings: S. cerevisiae mlh1 rad18 strain growth inhibition, stronger effect = higher value
Method in brief: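 A repair-deficient yeast strain is exposed to test compound, and growth is scored relative to vehicle-treated controls.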

[7] = at 5.0 µM (retest, dose inferred, filed as 0.5)
[8] = at 50.0 µM (retest, dose inferred, filed as 5.0)

| Compound | growth inhibition [1, 7] | growth inhibition [1, 8] | growth inhibition ([1]; at 50.0 µM) | growth inhibition [2, 7] | growth inhibition [2, 8] | growth inhibition ([2]; at 50.0 µM) | growth inhibition [3, 7] | growth inhibition [3, 8] | growth inhibition ([3]; at 50.0 µM) | growth inhibition [4, 7] | growth inhibition [4, 8] | growth inhibition ([4]; at 50.0 µM) | growth inhibition [5, 7] | growth inhibition [5, 8] | growth inhibition ([5]; at 50.0 µM) | growth inhibition [6, 7] | growth inhibition [6, 8] | growth inhibition ([6]; at 50.0 µM) |
| --- | --- | --- | --- | --- | --- | --- | --- | --- | --- | --- | --- | --- | --- | --- | --- | --- | --- | --- |
| CC1(C)OC2C(O)C(O)C3OC(C)(C)OC3C2O1 (centres undefined) | -20% (inactive) | 6% (inactive) | 6% (inactive) and 7.9% (inactive) | -13% (inactive) | 2% (inactive) | 9.35% (inactive) and -8.1% (inactive) | -6% (inactive) | 2% (inactive) | 14.4% (inactive) and 6.4% (inactive) | -1% (inactive) | 0% (inactive) | 74.1% (active) and -2.4% (inactive) | 2% (inactive) | 2% (inactive) | 61% (inactive) and 15.4% (inactive) | 25% (inactive) | 15% (inactive) | 44% (inactive) and 9.25% (inactive) |
| O/N=C/c1cc(I)c(O)c(I)c1 | 99% (active) | 98% (active) | 98.8% (active) | 97% (active) | 99% (active) | 98.2% (active) | 99% (active) | 99% (active) | 98.8% (active) | 99% (active) | 98% (active) | 98.3% (active) | 99% (active) | 99% (active) | 98.8% (active) | 98% (active) | 98% (active) | 98.5% (active) |
| O=C(/C=C/c1cccnc1)c1ccccc1 | 2% (inactive) | 48% (inactive) | 9.2% (inactive) and 25.8% (inactive) | 0% (inactive) | 67% (inactive) | -9.2% (inactive) and 41.6% (inactive) | -1% (inactive) | 65% (inactive) | -15.7% (inactive) and 61.4% (inactive) | 5% (inactive) | 14% (inactive) | 15.1% (inactive) and 3.65% (inactive) | 0% (inactive) | 40% (inactive) | -10% (inactive) and 25.5% (inactive) | 4% (inactive) | 36% (inactive) | -21.9% (inactive) and 69.2% (inactive) |
| Nc1ccc2cc3ccc(N)cc3nc2c1 | 21% (inactive) | 86% (active) | 38.1% (inactive) and 73.2% (active) | 9% (inactive) | 31% (inactive) | 32.5% (inactive) and 54.3% (inactive) | 11% (inactive) | 37% (inactive) | 3.15% (inactive) and 35% (inactive) | 12% (inactive) | 11% (inactive) | 9.45% (inactive) and 69.2% (inactive) | 6% (inactive) | 20% (inactive) | 19.8% (inactive) and 36.3% (inactive) | 9% (inactive) | 51% (inactive) | 15.5% (inactive) and 77% (active) |
| O=C(O)c1ccc(Nc2cnc3ccc(C(F)(F)F)cc3n2)cc1 | 18% (inactive) | 16% (inactive) | 60.9% (inactive) | 4% (inactive) | 12% (inactive) | 41.2% (inactive) | 10% (inactive) | 13% (inactive) | 18.2% (inactive) | 5% (inactive) | 12% (inactive) | -0.05% (inactive) | 5% (inactive) | 12% (inactive) | 4.9% (inactive) | 16% (inactive) | 16% (inactive) | 6.7% (inactive) |
| O=S(O)CCCCSSCC(O)C(O)CSSCCCCS(=O)O (centres undefined) | -7% (inactive) | 21% (inactive) | 49.4% (inactive) | 12% (inactive) | 44% (inactive) | 56.1% (inactive) | 6% (inactive) | 50% (inactive) | 78.8% (active) | -10% (inactive) | 24% (inactive) | 37% (inactive) | 3% (inactive) | 55% (inactive) | 57.5% (inactive) | 3% (inactive) | 33% (inactive) | 73% (active) |
| COc1ccc(C2c3cc4c(cc3OC(NNC(N)=O)C2C)OCO4)cc1 (centres undefined) | -1% (inactive) | 96% (active) | 84.5% (active) | -36% (inactive) | 96% (active) | 80.4% (active) | -38% (inactive) | 96% (active) | 87.8% (active) | -4% (inactive) | 95% (active) | 76% (active) | -34% (inactive) | 99% (active) | 85.8% (active) | 6% (inactive) | 97% (active) | 85.8% (active) |
| Cc1ccc(C23C=CC(c4ccccc4)(C2)C2C(=O)OC(=O)C23)cc1 (centres undefined) | 86% (active) | 96% (active) | 98.5% (active) | 85% (active) | 97% (active) | 98.5% (active) | 81% (active) | 98% (active) | 98.6% (active) | 36% (inactive) | 97% (active) | 92.2% (active) | 85% (active) | 97% (active) | 98.7% (active) | 79% (active) | 97% (active) | 95.8% (active) |
